High-throughput results deposited in PubChem by National Center for Advancing Translational Sciences (NCATS).
Shiga inhibitor – A qHTS for Small Molecule Inhibitors of Shiga Toxin | Vero cells, Shiga toxin protein synthesis inhibition reporter | inhibition, % at 38.7 µM | 290,000 compounds, 9.2% hits | AID 2315, 2010; in the data active = inhibition mostly above about 28%, no sharp cut-off; inactive = mostly below about 43%; also: 0% is about no effect
FMDV inh – High Throughput Screening for Foot and Mouth Disease Virus Antivirals; 410,000 compounds, 1.2% hits; Potency, µM (series often up to 57.9 µM), for the others: top-dose activity change, negative = inhibition, most hits filed as inhibitors; FMDV antiviral cell-based qHTS; AID 1159524, 2015; calls by dose curve; tested in HEK293T cells; also: read-out not given here; potency is read from the fitted curve at half-maximal effect; % is scaled to controls: 0 for no effect and ±100 for the full control effect; nearly all actives have a fitted effect of over 45% in size
CHX counter – Cycloheximide Counterscreen for Small Molecule Inhibitors of Shiga Toxin | cell reporter, cycloheximide protein synthesis inhibition counterscreen | max response, % | 300,000 compounds, 12% hits; in the data active = max response mostly above about 13%, no sharp cut-off; inactive = mostly below about 14%; also: read at 38.3 µM for the half of the compounds with a filed dose; 0% is about no effect
Sm TGR block – qHTS Assay for the Inhibitors of Schistosoma Mansoni Peroxiredoxins | Schistosoma mansoni thioredoxin glutathione reductase (TGR), Q962Y6 | purified TGR, DTNB reduction, TNB absorbance 405 nm | Potency, µM (series often up to 114 µM), inactives show at the top dose activity change, negative = inhibition, actives largely listed as inhibitors | 360,000 compounds, 3% hits | AID 485364, 2010; active = well fitted inhibition curve with a large enough effect; inconclusive = small, poorly fitted or top-dose-only effect; inactive = no such curve, though single readings can be large or run the other way; also: potency is read from the fitted curve at half-maximal effect; % is scaled to controls: 0 for no effect and ±100 for the full control effect; nearly all actives have a fitted effect of over 60% in size
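Kinetic colorimetric format: TGR-catalysed, NADPH-driven DTNB reduction monitored via TNB absorbance. Enzyme dispensed at 20 nM; compound exposure 15 min at room temperature before reaction start.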
* hit, by the source's call. This is a sample that favours compounds with a hit; in the whole collection about 12% have one here.

Screening CC(C)CCn1c(/C=C/c2ccccc2)nc2ccccc21 returned FMDV inh 28% and Sm TGR block 4%.
Cc1cc(-c2nnc(SCC(=O)Nc3ccccc3C(F)(F)F)o2)c(C)n1-c1ccccc1 was read as Shiga inhibitor 58, FMDV inh inconclusive, CHX counter 40* and Sm TGR block -12%.
`COc1ccccc1OCC(=O)Nc1cc(-c2ccc(C)cc2)no1` gave FMDV inh 20% and Sm TGR block 8%.
`COc1cc(/C=N\NC(=O)c2ccc(-c3ccccc3)cc2)cc(Br)c1O` gave Shiga inhibitor -25, FMDV inh -6%, CHX counter 1 and Sm TGR block -28%.
Screening Oc1cccc2ccc(Nc3ccccn3)nc12 returned Shiga inhibitor active, FMDV inh 0%, CHX counter 113* and Sm TGR block 3%.
For COc1ccc(NC(=O)c2cc(C(C)=O)n3ccccc23)cc1 the results were FMDV inh 19% and Sm TGR block 3%.
Screening CCCc1nc(SCc2ccc(OCC)cc2)n[nH]1 returned Shiga inhibitor 69, FMDV inh -7%, CHX counter 5 and Sm TGR block -2%.
`COc1ccc(-c2ccc(=O)n(Cc3cccc([N+](=O)[O-])c3)n2)cc1` gave Shiga inhibitor -5, FMDV inh inconclusive, CHX counter 10 and Sm TGR block -1%.
`CN(C)c1ccc(NC(=O)Nc2cccc3ccccc23)cc1` gave Shiga inhibitor 77*, FMDV inh 29%, CHX counter 36* and Sm TGR block inconclusive.
Screening O=C(Nc1ccc(S(=O)(=O)N(Cc2ccccc2)c2ccccc2)cc1)c1ccc(F)cc1 returned FMDV inh -11% and Sm TGR block 2%.
Screening COc1ccccc1C(=O)Nc1nsc(-c2ccccc2)n1 returned Shiga inhibitor 79*, FMDV inh 43%, CHX counter 49* and Sm TGR block -4%.
Screening CCn1nc(/C=C/c2ccccc2)nc2c(=O)n(C)c(=O)nc1-2 returned Shiga inhibitor 29, FMDV inh 2.5µM*, CHX counter 11 and Sm TGR block -35%.
Screening COc1cccc(Cn2c(CNS(=O)(=O)c3ccc(C(C)(C)C)cc3)nc3cccnc32)c1 returned FMDV inh 30% and Sm TGR block 0%.
`Cc1ccc(OCc2nc3ccccc3[nH]2)cc1` gave Shiga inhibitor 57*, FMDV inh -14%, CHX counter 61* and Sm TGR block -22%.
`O=C(NCCc1ccc(F)cc1)NC12CC3CC(CC(C3)C1)C2` gave Shiga inhibitor 120*, FMDV inh 47%, CHX counter 64* and Sm TGR block -2%.
`COc1cccc(CNC(=O)C2CCCN(S(=O)(=O)c3ccc4c(ccn4C)c3)C2)c1OC` (stereo not drawn) gave FMDV inh inconclusive and Sm TGR block 0%.
For OC[C@@H]1CN(Cc2ccc(-c3ccccc3)cc2)C[C@H](n2cnc3c(NCc4ccc(F)cc4)ncnc32)O1 the results were FMDV inh 28µM*.
`CCCN(CCC)C(=O)c1ccc2c(c1)OCO2` gave Shiga inhibitor 15, FMDV inh 16%, CHX counter -2 and Sm TGR block -15%.
For COCCNC(=O)c1cc2c(s1)-c1ccc(Cl)cc1SC2 the results were Shiga inhibitor 91*, FMDV inh 2%, CHX counter 44* and Sm TGR block 12%.
Screening CCN(C(=O)c1sc2nc3n(c(=O)c2c1C)CCCCC3)c1ccc(OC)cc1 returned FMDV inh -18% and Sm TGR block 22µM*.
For O=C(COc1ccc(Cl)cc1)Nc1nc(-c2ccc(S(=O)(=O)N3CCOCC3)cc2)cs1 the results were Shiga inhibitor -12, FMDV inh inconclusive, CHX counter -4 and Sm TGR block -4%.
For O=C(Nc1ccc(N2CCOCC2)c2nonc12)C1CCCC1 the results were Shiga inhibitor 37, FMDV inh 23%, CHX counter 18* and Sm TGR block -6%.
COc1ccc(OC)c(-c2cc(C3CCN(c4cc(Cl)nc(N)n4)CC3)[nH]n2)c1 was read as Shiga inhibitor -14, FMDV inh 18µM*, CHX counter -1 and Sm TGR block 9%.
For NS(=O)(=O)c1ccc(CCNC(=O)c2cc(-c3ccco3)nc3ccccc23)cc1 the results were FMDV inh 0% and Sm TGR block 8.9µM*.
CC(c1nccs1)N(C)C(=O)c1cn(Cc2cccc3ccccc23)nn1 (stereo not drawn) was read as Shiga inhibitor 123*, FMDV inh 36%, CHX counter 40* and Sm TGR block -4%.
For O=C(C1=C(O)C(=O)N(CCN2CCOCC2)C1c1ccco1)c1cc2ccccc2o1 (stereo not drawn) the results were Shiga inhibitor 11, FMDV inh -3%, CHX counter 11 and Sm TGR block 22µM*.
CCCCCOc1ccc(C(=O)CCC(=O)N2CCCC2)cc1 was read as Shiga inhibitor 51*, FMDV inh -16%, CHX counter 22* and Sm TGR block -4%.
`Cc1ccc(-c2nc3n(n2)C(c2ccccc2Cl)C=C(c2ccc(Cl)cc2)N3)cc1` (stereo not drawn) gave FMDV inh -3% and Sm TGR block -7%.
COc1ccc(N(CC(=O)NC(C)c2ccccc2)S(=O)(=O)c2c(C)nn(C)c2C)cc1 (stereo not drawn) was read as FMDV inh -8% and Sm TGR block 2%.
Cc1nc(C)n(CC(=O)NCC2Cc3cc(-c4cccc(OC(F)(F)F)c4)ccc3O2)n1 (stereo not drawn) was read as FMDV inh -21%.
COc1cccc(CN2CCNC(=O)C2CC(=O)N(C)C2CCCCC2)c1 (stereo not drawn) was read as Shiga inhibitor -9, FMDV inh -10%, CHX counter 1 and Sm TGR block 45µM*.
`Cc1ccc(C2CC(C(F)(F)F)n3nc(C(=O)NCc4c(C)nn(C)c4C)c(Cl)c3N2)cc1` (stereo not drawn) gave Shiga inhibitor -1, FMDV inh 25µM*, CHX counter -3 and Sm TGR block 6%.
Screening C/C(CC(=O)NCc1ccco1)=N\NC(=O)COc1ccc(Cl)cc1Cl returned Shiga inhibitor -7, FMDV inh 11%, CHX counter -2 and Sm TGR block -29%.
`COc1ccccc1C=NNc1nc(C)cc(=O)[nH]1` gave FMDV inh 6%.
Cc1cccc(C(=O)NNC(=O)c2ccc(NC(=O)C(C)(C)C)cc2)c1 was read as Shiga inhibitor 39*, FMDV inh 8%, CHX counter 30* and Sm TGR block 4%.
For C/C(=N\NC(=O)CSCc1ccccc1Cl)c1cc(O)ccc1O the results were Shiga inhibitor 40*, FMDV inh 35%, CHX counter 23* and Sm TGR block -12%.
O=C(Nc1ccc(Cl)c(Cl)c1)Nc1ccccn1 was read as Shiga inhibitor 66*, FMDV inh 55%, CHX counter 46* and Sm TGR block 9%.
`Cc1nc(Nc2ncc3c(n2)CC(C)(C)CC3=O)nc2ccccc12` gave FMDV inh 2%.
`O=C(Nc1ccc(S(=O)(=O)N2CCCC2)cc1)c1ccc(OCC2CCCO2)cc1` (stereo not drawn) gave Shiga inhibitor 26, FMDV inh 18µM*, CHX counter 11 and Sm TGR block 3%.
Cc1nn(C(C)(C)C)c(C)c1/C=N/OC(=O)Nc1ccc(Cl)cc1 was read as Shiga inhibitor -23, FMDV inh 5.6µM*, CHX counter -4 and Sm TGR block 26%.
